# Where “and” joins values, the source holds several entries; their conditions need not be identical. Equal values may be shown once.
# Assays:
# [1] = biological target: Bromodomain-containing protein 4 (Homo sapiens) (UniProt O60885); settings: Compound concentration 10.0 uM, Protein concentration 2.0 uM
# [2] = biological target: T1, Transcription intermediary factor 1-alpha (Homo sapiens) (UniProt O15164); settings: Compound concentration 10.0 uM, Protein concentration 2.0 uM
# T1 sequence (whole entry): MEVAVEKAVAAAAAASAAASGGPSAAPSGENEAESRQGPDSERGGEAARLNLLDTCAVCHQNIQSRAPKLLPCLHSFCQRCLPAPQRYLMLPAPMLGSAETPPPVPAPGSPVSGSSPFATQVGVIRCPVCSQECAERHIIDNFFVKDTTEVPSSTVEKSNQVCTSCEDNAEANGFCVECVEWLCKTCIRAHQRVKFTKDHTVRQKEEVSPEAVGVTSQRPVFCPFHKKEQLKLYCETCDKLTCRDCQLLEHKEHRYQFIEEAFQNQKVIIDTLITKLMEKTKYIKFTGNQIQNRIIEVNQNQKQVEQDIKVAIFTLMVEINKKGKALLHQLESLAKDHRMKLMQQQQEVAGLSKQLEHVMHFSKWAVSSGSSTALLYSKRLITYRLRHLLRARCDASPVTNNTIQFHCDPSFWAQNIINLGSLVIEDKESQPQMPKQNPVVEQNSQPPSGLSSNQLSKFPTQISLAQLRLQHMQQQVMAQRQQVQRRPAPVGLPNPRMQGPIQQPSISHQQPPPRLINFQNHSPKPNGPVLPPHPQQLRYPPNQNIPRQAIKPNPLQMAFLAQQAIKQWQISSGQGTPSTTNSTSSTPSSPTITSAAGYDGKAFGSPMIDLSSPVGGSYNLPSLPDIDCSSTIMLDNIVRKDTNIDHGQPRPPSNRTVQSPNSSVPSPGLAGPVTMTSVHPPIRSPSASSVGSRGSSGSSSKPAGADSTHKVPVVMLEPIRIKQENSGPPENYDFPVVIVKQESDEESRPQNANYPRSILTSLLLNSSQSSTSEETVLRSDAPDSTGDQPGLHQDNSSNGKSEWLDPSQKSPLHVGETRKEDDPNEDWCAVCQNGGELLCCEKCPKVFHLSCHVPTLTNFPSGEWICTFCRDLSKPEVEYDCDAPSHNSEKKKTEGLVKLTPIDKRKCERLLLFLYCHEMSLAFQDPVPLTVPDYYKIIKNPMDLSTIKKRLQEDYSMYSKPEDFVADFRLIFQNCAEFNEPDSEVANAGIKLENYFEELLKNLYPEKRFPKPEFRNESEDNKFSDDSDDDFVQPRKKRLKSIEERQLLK
structure (smiles),measurement,setting,value
CCC(=O)N1CCOc2c(cc(-c3ccc(OC)c(OC)c3)cc2OC[C@H]2CCCN(C)C2)C1,ΔTm,[1],2.08 °C and 2.81 °C
same,ΔTm,[2],1.25 °C
